Inconclusive results are not listed. Active and inactive are the calls of the source. Rule for the calls: active = hit-call score of the fitted dose curve at least 0.9, where 1 is the maximum; inconclusive = response in the unintended direction; inactive = score below 0.9.

One may read the AC50 as the midpoint of the concentration-response curve, whichever way the signal moves.

Chain of human Beta-secretase (BACE), BACE1 (gene 23621) (P56817 whole entry, looked up): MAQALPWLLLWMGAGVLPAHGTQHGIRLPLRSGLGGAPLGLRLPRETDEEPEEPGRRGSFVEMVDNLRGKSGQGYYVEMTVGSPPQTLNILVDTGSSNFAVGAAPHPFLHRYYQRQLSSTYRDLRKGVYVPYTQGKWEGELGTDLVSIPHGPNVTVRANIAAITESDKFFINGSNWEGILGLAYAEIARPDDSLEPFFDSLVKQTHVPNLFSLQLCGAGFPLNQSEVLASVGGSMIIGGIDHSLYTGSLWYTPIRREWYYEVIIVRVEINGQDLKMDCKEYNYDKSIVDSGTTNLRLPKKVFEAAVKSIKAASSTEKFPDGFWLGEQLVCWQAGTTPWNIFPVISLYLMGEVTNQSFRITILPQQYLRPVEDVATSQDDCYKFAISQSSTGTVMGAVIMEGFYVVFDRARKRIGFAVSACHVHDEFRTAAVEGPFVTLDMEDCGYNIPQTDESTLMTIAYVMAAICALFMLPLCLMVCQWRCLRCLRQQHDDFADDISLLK
Chain of human AKT serine/threonine Kinase 1 (AKT1), AKT1 (gene 207) (P31749 whole entry, looked up): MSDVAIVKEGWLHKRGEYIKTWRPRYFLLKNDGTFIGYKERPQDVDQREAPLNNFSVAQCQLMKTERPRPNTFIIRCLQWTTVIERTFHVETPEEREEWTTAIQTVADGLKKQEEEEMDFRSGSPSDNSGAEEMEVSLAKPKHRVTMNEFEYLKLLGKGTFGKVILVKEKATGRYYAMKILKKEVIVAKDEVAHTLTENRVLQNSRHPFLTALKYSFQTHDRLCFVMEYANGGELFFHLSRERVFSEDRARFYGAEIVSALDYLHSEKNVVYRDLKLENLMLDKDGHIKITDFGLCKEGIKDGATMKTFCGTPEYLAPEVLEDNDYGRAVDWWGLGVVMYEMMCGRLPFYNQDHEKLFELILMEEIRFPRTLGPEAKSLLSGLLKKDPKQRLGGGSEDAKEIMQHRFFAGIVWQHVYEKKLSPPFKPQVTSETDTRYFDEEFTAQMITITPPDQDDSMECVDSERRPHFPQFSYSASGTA
Chain of Caspase-3 (Homo sapiens) (P42574 whole entry, looked up): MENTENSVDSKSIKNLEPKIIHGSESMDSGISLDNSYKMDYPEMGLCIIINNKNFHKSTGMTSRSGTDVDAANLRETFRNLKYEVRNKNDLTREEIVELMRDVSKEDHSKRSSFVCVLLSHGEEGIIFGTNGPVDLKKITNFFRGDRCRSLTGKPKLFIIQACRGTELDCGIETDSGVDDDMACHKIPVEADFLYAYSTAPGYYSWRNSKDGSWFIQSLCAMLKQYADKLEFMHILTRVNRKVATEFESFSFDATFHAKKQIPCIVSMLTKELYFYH

The first assay concerns the target human AKT serine/threonine Kinase 1 (AKT1), AKT1 (gene 207) (UniProt P31749). Kind of assay: NVS_ENZ_hAKT1: NovaScreen (NVS) Enzymatic Assay for human AKT serine/threonine Kinase 1 (AKT1) (AID 2283138). The procedure, abridged: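 Cell-free recombinant enzyme with substrate; activity read by fluorescence intensity after electrophoretic mobility shift separating substrate from product, 1 h after dosing. Single-concentration duplicates at 25 uM, then singleton concentration-response up to 50 uM; loss of signal versus DMSO.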
`CC(C)N(Cc1ccccc1)C(=O)C(C)(C)C`: the call was inactive.
Consider `O=P(OCCCl)(OCCCl)OCCCl`, for which the call was inactive.
Same read-out and setting: under `Clc1ccc(Cl)c(Cl)c1` stands “inactive”.
As for `c1ccc(NNc2ccccc2)cc1`, the outcome was inactive.
On the same count and under the same terms, under `CCNS(=O)(=O)C(F)(F)C(F)(F)C(F)(F)C(F)(F)C(F)(F)C(F)(F)C(F)(F)C(F)(F)F` stands “inactive”.

The next assay addresses Caspase-3 (Homo sapiens) (UniProt P42574). Kind of assay: NVS_ENZ_hCASP3: NovaScreen (NVS) Enzymatic Assay for human Caspase 3 (CASP3) (AID 2283139). Summed up:
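Recombinant human caspase-3 from E. coli with a fluorogenic substrate, read by fluorescence 1 h after dosing. Primary screen in duplicate at 25 uM. Actives (for example ≥30% inhibition) rerun as concentration-response up to 50 uM.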
In the case of `Nc1ccc(Cl)cc1N`, the AC50 is 4.4 µM (active).
On to `CCCSC(=O)N(CCC)CCC`, for which the outcome was inactive.
Still for that read-out and setting: the entry for `CCCCCCCCOC(=O)c1ccc(C(=O)OCCCCCCCC)c(C(=O)OCCCCCCCC)c1` is “inactive”.

Another assay addresses human Beta-secretase (BACE), BACE1 (gene 23621) (UniProt P56817). The assay is described as follows: NVS_ENZ_hBACE: NovaScreen (NVS) Enzymatic Assay for human Beta-secretase (BACE) (AID 2283140).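 Note: hits are inhibitors that reduce fluorescent substrate signal versus DMSO.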 Summed up: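 Cell-free fluorescence-intensity assay of recombinant BACE1 expressed in SF9 cells, read 1 hour after dosing. Loss of signal indicates reduced protease activity, fitted relative to DMSO negative control. Primary screen at 25 uM in duplicate; actives followed in concentration series.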
For `Nc1ccc(Cl)cc1N`, the AC50 was 2.52 µM (active).
On to `CN(C)[C@@H]1C(=O)C(C(N)=O)=C(O)[C@@]2(O)C(=O)C3=C(O)c4c(O)cccc4[C@@](C)(O)[C@H]3C[C@@H]12`, for which the result was inactive.
Still for that read-out and setting: the entry for `O=[N+]([O-])c1ccc(Oc2ccc(Cl)cc2Cl)cc1` is “inactive”.
For `CC(C)(O)c1cnn2c(-c3ccc(F)c(-c4c(F)cccc4C#N)c3)cnc2n1`, the AC50 was 5.34 µM (active).
On to `Cc1cc(N=Nc2ccccc2C)ccc1N`, for which the AC50 is 25 µM (active).
Still for that read-out and setting: the figure for `CCCCCOC(=O)c1ccccc1C(=O)OCCCCC` is 11.5 µM (active).
With `Cc1ccc(N)c(N)c1`, the compound was classed as inactive.
For `Oc1ccc2ccc3cccc4ccc1c2c34`, the AC50 is 8.84 µM (active).
For the compound `Cc1ccc(N=C=O)cc1N=C=O`, the AC50 was 8.64 µM (active).
Still for that read-out and setting: under `c1ccc2c(c1)-c1cccc3cccc-2c13` stands 1.18 µM (active); under `CCC[CH2][Sn]([Cl])([CH2]CCC)[CH2]CCC`, 4.02 µM (active).
Same read-out and setting: under `CCCCCCCCOC(=O)c1ccc(C(=O)OCCCCCCCC)c(C(=O)OCCCCCCCC)c1` stands 11.2 µM (active).
Same read-out and setting: the figure for `CCNS(=O)(=O)C(F)(F)C(F)(F)C(F)(F)C(F)(F)C(F)(F)C(F)(F)C(F)(F)C(F)(F)F` is 8.43 µM (active).
